# Data as given in the supplement of paper PMC7335073.
# Over roughly 4,100 sequences, “relative CpG methylation activity (normalised to average over all NNNCGNNN flanks)” has its median near 0.94; the highest 2% begin near 1.9. For the sample, the highest values were picked, then their nearest neighbours and some sequences at random.
# Molecular target: DNMT3B catalytic domain (mouse) (UniProt O88509)
# Assay: relative CpG methylation activity (normalised to average over all NNNCGNNN flanks) (relative (1 = mean)); higher = more methylation of the central CpG
# Settings: system: in vitro, murine catalytic domain; CpG state: hemimethylated substrate pool; residues: 558-859
# Protocol: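 Deep enzymology: a pool of dsDNA substrates with a central CpG flanked by 10 random nucleotides on each side was methylated by the murine DNMT3A or DNMT3B catalytic domain (0.8 mM SAM, 37 °C, 60 min). Methylation was then read out by hairpin ligation, bisulfite conversion and NGS. Values are the average methylation of each NNNCGNNN context (±3 flanks; the outer flanks are random and averaged over), normalised to the overall mean, so 1 = average activity.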
# Sequence of DNMT3B catalytic domain (mouse) (O88509 558-859): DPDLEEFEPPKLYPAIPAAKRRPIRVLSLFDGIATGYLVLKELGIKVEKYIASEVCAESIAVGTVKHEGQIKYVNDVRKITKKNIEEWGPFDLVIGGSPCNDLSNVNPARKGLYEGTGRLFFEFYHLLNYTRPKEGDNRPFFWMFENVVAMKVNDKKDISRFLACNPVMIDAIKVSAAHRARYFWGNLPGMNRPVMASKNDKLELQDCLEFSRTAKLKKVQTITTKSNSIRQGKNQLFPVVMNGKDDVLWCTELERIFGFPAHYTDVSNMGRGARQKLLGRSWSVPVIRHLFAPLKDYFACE
row,Sequence,relative CpG methylation activity
1,CTACGAAT,1.56
2,TTACGGCG,2.25
3,TCACGGCC,1.74
4,TTTCGGCG,1.79
5,TCTCGAGT,1.45
6,CTACGATC,1.92
7,GACCGGCT,1.19
8,TCACGGCT,1.83
9,CCCCGTTA,0.69
10,AGTCGGCC,1.69
11,TTCCGATC,2.31
12,GCCCGACG,1.16
13,GACCGTTT,0.177
14,ACCCGGCT,1.67
15,ATTCGAGG,1.29
16,TCCCGAGC,2.01
17,CATCGTCC,0.944
18,AGCCGAGC,1.24
19,GTACGATC,1.73
20,ATACGGGG,1.61
21,CCACGGCG,1.86
22,CTACGACC,1.82

row,Sequence,relative CpG methylation activity
1,CTCCGAGT,1.99
2,ATTCGAGA,1.83
3,TGACGGCA,1.53
4,CTACGGCG,2.04
5,CTACGATT,1.83
6,CAACGATA,1.77
7,GTTCGCAA,0.436
8,CGACGGGG,0.808
9,AGTCGTCG,0.57
10,CTACGCCA,1.78
11,AAGCGTTC,0.586
12,TAGCGGTC,1.12
13,ATACGGCT,1.89
14,TCCCGGCT,1.95
15,CTGCGTCA,0.944
16,AAACGAAA,1.58
17,GCACGTGG,0.497
18,ACGCGTGG,0.317
19,TCCCGGGG,1.21
20,ACGCGTTC,0.658
21,TCACGAGT,1.49
22,CCCCGAGG,1.5

row,Sequence,relative CpG methylation activity
1,CCACGATA,1.7
2,CCTCGATT,1.35
3,ATCCGAGC,1.68
4,TTACGAGT,1.74
5,TTACGGCT,1.98
6,TTACGTCT,1.64
7,CATCGGCA,1.83
8,TTTCGGGA,1.79
9,GTACGAGC,1.83
10,CTCCGGTT,1.72
11,ATACGGTA,1.64
12,GTACGATA,1.73
13,CAACGGGA,1.82
14,GTCCGTCT,0.827
15,ACACGGCA,1.89
16,AAACGTTA,0.806
17,ATACGTCC,1.54
18,GTTCGGAC,1.37
19,GTGCGAAA,1.05
20,ATACGAGT,1.92
21,GAACGCGG,0.853
22,GTACGGCA,1.9

row,Sequence,relative CpG methylation activity
1,CTACGGGT,1.94
2,GTTCGTGA,0.411
3,TCCCGCCG,0.883
4,CAACGAGC,1.74
5,ATACGGCG,2.11
6,GTACGCCT,1.73
7,CGACGTGC,0.674
8,AGTCGACA,1.24
9,AAACGAGA,1.9
10,CACCGTAT,0.274
11,ATCCGGCG,1.82
12,GTACGGAG,1.39
13,TTTCGATA,1.81
14,ACTCGGCA,1.42
15,ATACGGGC,1.93
16,TACCGTGT,0.198
17,ATTCGGCC,2.04
18,CTGCGCTG,0.95
19,AGGCGTCT,0.521
20,CTCCGGCA,1.88
21,TTGCGAAG,0.966
22,AGTCGTGG,0.341
